Data as given in PubChem BioAssay AID1117319 (Southern Research Institute, 2015).
Several values for one entry are separate records, joined by “and”; a condition that tells them apart may be missing. Equal entries are not always repeated. Among all 260,000 compounds or so, about 1,500 (0.58%) were called active. Another 5% or so got no clear call; they are omitted.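 The calls were made as follows: active = inhibition above a set limit at one or more doses, reproduced on every date tested; inconclusive = results disagree between test dates, or hit never tested in dose response; inactive = the rest.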 Not all results are given here. Measured potencies and affinities stand elsewhere.

Target: Virion infectivity factor (Human immunodeficiency virus type 1 group M subtype B (isolate BH10)) + Virion infectivity factor (Human immunodeficiency virus type 1 group M subtype B (isolate BRU/LAI)) + Virion infectivity factor (Human immunodeficiency virus type 1 group M subtype B (isolate PCV12)) + Virion infectivity factor (Human immunodeficiency virus type 1 group M subtype B (isolate HXB2)) + DNA dC->dU-editing enzyme APOBEC-3G (Homo sapiens) (UniProt P69720+P69721+P69722+P69723+Q9HC16)
Assay: HIV-1 Vif–A3G interaction blockers – biochemical, TR-FRET, GST-Vif 1-94, biotin-A3G peptide, dose response retest, primary screen (AID 1117319);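 also: Vif residues 1-94 fused to GST binding biotinylated APOBEC3G peptide 110-148; 0% = full assay without inhibitor and 100% = GST in place of GST-Vif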
Conditions: TR-FRET GST-Vif / biotin-A3G peptide binding; stronger effect = higher value

inhibition, inactive:
COCCNC(=S)N/N=C(\C)CCc1ccc2c(c1)OCO2 3.32%, O=C(/C=C/c1ccco1)NC(=S)Nc1ccccc1 10.3%, Cc1cc(C(=O)NNC(=O)/C=C/c2ccccc2Cl)c(C)o1 -12.6%, Cc1cc(NC(=O)/C=C/c2ccco2)ccc1NC(=O)c1ccccc1 11.7%, COc1ccc(/C=C/C(=O)NNC(=O)c2cc(C)oc2C)cc1 1.71%, O=C(/C=C/c1ccco1)Nc1ccccc1C(=O)Nc1cccc(C(=O)O)c1 30.8%, Cc1ccc(O)c(NC(=S)NC(=O)/C=C/c2ccco2)c1 -4.52%, COc1cccc(NC(=S)NC(=O)/C=C/c2ccco2)c1 28.1%, CC(=O)c1ccc(NC(=S)NC(=O)/C=C/c2ccco2)cc1 9.46%, COc1cc(OC)cc(C(=O)NCC(=O)OCc2nc3ccccc3s2)c1 5.21%, COC(=O)C(NC(=O)c1ccccc1)(Nc1cc(C)cc(C)n1)C(F)(F)F (centres undefined) -5.13%, COc1ccc(CN2C(=O)C(CC(=O)NCCCCc3ccccc3)CC(C(=O)N(C(C)C)C(C)C)=C2C)cc1 (centres undefined) 6.93%, CN(Cc1ccccc1)C(=O)CCC(=O)N(C)Cc1ccccc1 0.41%, C=CCNc1nc2c(c(=O)[nH]c(=O)n2C)n1Cc1cccc(C)c1 -3.73%, CCN(CC)CCOC(=O)c1ccc(NC(=O)COc2cc(=O)n(CC)c3ccccc23)cc1 3.06% and 4.99%, COCCCN1C(=O)c2ccc(C(=O)NCc3ccco3)cc2C1=O 1.46%, O=C(/C=C/c1ccco1)NC(=S)Nc1cc(C(F)(F)F)ccc1N1CCOCC1 31.6%, CC(C)C(=O)N1CCN(c2ccccc2NC(=S)NC(=O)/C=C/c2ccco2)CC1 4.53%, CS(=O)(=O)N(CCC#N)Cc1ccco1 0.4%, CS(=O)(=O)N(CCC#N)Cc1ccc(/C=C2\C(=O)Nc3ccccc32)o1 -11%, CS(=O)(=O)N(CCC#N)Cc1ccc(C=O)o1 -8.77%, Cc1ccc(Sc2ccc(/C=C3/C(=O)NN(c4ccccc4)C3=O)o2)cc1 22.1%, COc1cc2c(cc1OC)CN(C(=O)c1cc3ccccc3oc1=O)CC2 1.51%, Cc1ccc(S(=O)(=O)N2CCC[C@H]2C(=O)OCCN2C(=O)c3ccccc3C2=O)cc1 -7.91%, COC(=O)CN(C(=S)Nc1ccccc1)C1CC(=O)N(c2ccc(OC)cc2)C1=O (centres undefined) -1.92%, Cc1cccc(NC(=O)C2CC(=O)NC(Nc3nc4ccccc4s3)=N2)c1 (centres undefined) 11.6%, O=C(COc1ccccc1)N1CCN(C(=O)c2cccs2)CC1 17.7%, C=CCc1cc(/C=C/c2nc(O)c([N+](=O)[O-])c(=O)[nH]2)cc(OC)c1O 15%, Cc1cccc(NC(=S)NC(=O)C(c2ccccc2)c2ccccc2)n1 -6.56%, CCOc1ccc2noc3c2c1C(=O)c1ccccc1-3 31.7%, CCOC(=O)c1c(C)oc2c1C(=O)c1ccccc1C2=O 6.8%, Cc1ccccc1NC(=O)CN1C(=O)S/C(=C\c2cccn2-c2cccc(C(=O)O)c2)C1=O 31.2%, Cc1ccc(NC(=O)CN2C(=O)S/C(=C\c3cccn3-c3cccc(C(=O)O)c3)C2=O)cc1C -0.87%, CN1C(=O)S/C(=C/c2cccn2-c2cccc(C(=O)O)c2)C1=O 6.22%, Cc1cccc(C)c1NC(=O)CN1C(=O)S/C(=C\c2cccn2-c2cccc(C(=O)O)c2)C1=O 6.97%, Cc1ccc(OCC(=O)N2CCOCC2)cc1C -10.7%, CCCOc1ccc(N2C(=O)CC(N3CCN(CCN=CC4=C(O)CC(C)(C)CC4=O)CC3)C2=O)cc1 (centres undefined) 8.53%, CCOC(=O)C1CCN(C(=O)C2CCN(S(=O)(=O)c3cccc4nsnc34)CC2)CC1 -1.01%, COc1cc(C(=O)Oc2ccccc2N)cc(OC)c1OC -1.18%, Oc1ccc(N=Nc2ccccc2C(F)(F)F)c2cccnc12 9.97%, O=Nc1ccc(O)c2ncccc12 25.1%, CC(C)Oc1ccccc1C1CC(=O)Nc2c1c(=O)n(C)c(=O)n2C (centres undefined) 0.23%, COc1cccc(C2CC(=O)Nc3c2c(=O)n(C)c(=O)n3C)c1OC (centres undefined) 10.5%, O=C(CCCC(=O)OCC(F)(F)C(F)F)Nc1ccccc1F 0.88%, O=C(O)C1CCCCC1C(=O)Nc1nc(-c2cccs2)cs1 (centres undefined) -11.2%, CC(=O)OC1COC(n2ccc3cc([N+](=O)[O-])ccc32)C(OC(C)=O)C1OC(C)=O (centres undefined) -8.03%, CC(=O)O[C@@H]1[C@@H](OC(C)=O)[C@H](n2ccc3cc([N+](=O)[O-])ccc32)OC[C@@H]1OC(C)=O 11.9%, CCOc1ccc(-c2nc(CSc3nnc(N)s3)cs2)cc1 -2.32%, CC(=O)c1ccc(OC(=O)CCN2c3ccccc3Sc3ccccc32)cc1 3.97%, CN1CCN(C(=O)c2cc(-c3ccco3)on2)CC1 -6.26%, O=C(c1cc(-c2ccco2)on1)N1CCOCC1 5.5%, O=C(c1ccc(NS(=O)(=O)c2ccccc2)cc1)N1CCN(Cc2ccc3c(c2)OCO3)CC1 -2.32% and -6.24%, CCc1ccc(N(CC)C(=O)Cc2c(C(=O)O)n(C)c3ccccc23)cc1 3.87%, C=CCOC(=O)C1=C(C)N=C2SCCC(=O)N2C1c1ccc(OC(=O)c2ccco2)cc1 (centres undefined) -4.13%, Cn1c(-c2cnn(-c3ccccc3)c2-n2cccc2)n[nH]c1=S -6.44%, CCN(CC)Cc1cc(C(C)=O)ccc1O 1.01%, CCc1oc(C(=O)O)cc1CN(CC)CC 19%, O=C(COC(=O)c1cc(=O)[nH]c2ccccc12)Nc1nccs1 0.86%, Cc1ccc(C(=O)C2=C(O)C(=O)N(c3ncccn3)C2c2ccc(Br)cc2)o1 (centres undefined) 10.3%, Cc1ccc(C(=O)C2=C(O)C(=O)N(c3ncccn3)C2c2ccc(Cl)cc2)o1 (centres undefined) -30.5%, Cc1ccc(-n2c(-c3ccccc3)nnc2-c2cccs2)cc1 -9.97%, O=C(CCc1ccc(S(=O)(=O)NCc2ccccc2)cc1)N1CCN(Cc2ccc3c(c2)OCO3)CC1 1.72%, CCCCC1=CC2=CC(=O)C(C)(OC(=O)CC)C(=O)C2=CN1Cc1ccccc1 (centres undefined) 25%, COC(=O)CCC(=O)OC1(C)C(=O)C=C2C=C(C3CC3)N(C3CCCCC3)C=C2C1=O (centres undefined) 17.8%, CCCCC1=CC2=CC(=O)C(C)(OC(=O)CC)C(=O)C2=CN1CCc1ccccn1 (centres undefined) 21.2%, CC1(C)CC(=O)CC(C)(C)N1OC(=O)c1ccco1 0.85%, CN1/C(=C\C(=O)COC(=O)c2ccco2)C(C)(C)c2ccccc21 3.26%, COCCN1C=C2C(=O)C(C)(OC(=O)CCC(=O)OC)C(=O)C=C2C=C1C1CC1 (centres undefined) 10.6%, COC(=O)CCC(=O)OC1(C)C(=O)C=C2C=C(C3CC3)N(c3cccc(C#N)c3)C=C2C1=O (centres undefined) 11.9%, COC(=O)CCC(=O)OC1(C)C(=O)C=C2C=C(C3CC3)N(CCc3ccccn3)C=C2C1=O (centres undefined) -2.65%, CCN(CC(=O)NC)S(=O)(=O)c1ccc(Br)cc1 0.33%, CCc1ccccc1NC1=NCC(=O)N1Cc1ccc(OC)cc1 -4.85%, CCCCCC(O)(c1ccc(OCC)cc1)C(CN1CCOCC1)c1ccccc1 (centres undefined) -5.23%, COc1cccc(NC(=O)CN2C(=O)COc3ccc(S(=O)(=O)N4CCC(C)CC4)cc32)c1 -1.2%, OCCC1CN(Cc2cccc3nonc23)CCN1Cc1ccsc1 (centres undefined) 21.2%, CC(C)CCNC(=O)C(c1ccco1)N(CC1CCCO1)C(=O)Cn1nnc2ccccc21 (centres undefined) 18.9%, CCCCC1=CC2=CC(=O)C(C)(OC(=O)CC)C(=O)C2=CN1C1CCCCC1 (centres undefined) 18.3%, COc1ccc(CN2C=C3C(=O)C(C)(OC(=O)C4CCCC4)C(=O)C=C3C=C2c2ccsc2)cc1 (centres undefined) 31%, C=CCN1C=C2C(=O)C(C)(OC(=O)C3CCCC3)C(=O)C=C2C=C1c1ccsc1 (centres undefined) 22.2%, COC/C=C/C1=CC2=CC(=O)C(C)(OC(=O)c3cnc4ccccc4n3)C(=O)C2=CN1C(CO)CO (centres undefined) 19.5%, COC(=O)CCC(=O)OC1(C)C(=O)C=C2C=C(C3CC3)N(c3ccccc3)C=C2C1=O (centres undefined) 21.6%, CC1(OC(=O)C2CCCC2)C(=O)C=C2C=C(c3ccsc3)N(CCCCO)C=C2C1=O (centres undefined) 21.2%, CCOC(=O)C1=C(COC(=O)Cc2ccccc2)NC(=O)NC1C (centres undefined) 2.89%, CCCS(=O)(=O)c1nc(S(=O)(=O)c2ccc(C)cc2)c(N2CCCC2)s1 -10.9%, O=C1C2CC=CCC2C(=O)N1c1ncn[nH]1 (centres undefined) 0.84%, COc1cccc(OC)c1C(=O)Nc1ccccc1NC(=O)c1c(OC)cccc1OC -6.67%, O=[N+]([O-])c1ccc(/C=N/n2cn[nH]c2=S)cc1 0.85%, O=S(=O)(NC1CC1)c1ccc(S(=O)(=O)N2CCc3ccccc32)cc1 18.3%, COc1cc2c(cc1OC)C1c3ccc(OC)c(OC)c3OCC1(O)C2 (centres undefined) -4.73%
